Screening data from PubChem BioAssay.
Compounds with a hit are over-represented: about 4.5% of the library has one in this group of screens.
TPT1 inhibitor – inhibitors of Candida albicans tRNA 2'-phosphotransferase TPT1; recombinant caTPT1, FP RNA substrate dephosphorylation; inhibition, % at 5 µM; actives 0.81% (n = 300,000); AID 1962;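 active means inhibition above the mean of all tested compounds plus 3 SD, set per screening campaign, cut at about 24% in these data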;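 further: plate controls were DMSO alone for no effect and ferristatin control at 100 nM for full effect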
NR3A LBD binder – modulators (binders) of human NR3A ligand-binding domain; NR3A LBD differential scanning fluorimetry, Tm shift; 0% = protein alone, 100% = glycine-bound protein; Tm shift relative to glycine control, % at 25 µM; actives 2.5% (n = 340,000); AID 1259313;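 active means melting temperature shift of at least 10% of the positive control shift, at one fixed dose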
Rpn11 block – inhibitors of human proteasome Rpn11; O00487; inhibition, % at 20 µM; actives 0.59% (n = 360,000); human 26S proteasome, Ub4-pepOG fluorescence polarization; 20S core pre-blocked with epoxomicin;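 active means inhibition at 20 µM, scaled to each plate's controls, above about 33%, limit read from the data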
dFosB activator – activators of mouse delta FosB homodimer | activation, % at 25 µM | actives 0.99% (n = 340,000) | AID 493131 | P13346 | purified delta FosB, TAMRA-CDK5 oligo fluorescence polarization; percent of positive-control signal above neutral wells;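 active means mean activation above about 17%, with every replicate also reaching it, limit read from the data, passing the limit was not always enough; inconclusive means only one of the two conditions met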
ZTA counter – blocks Epstein-Barr virus ZTA, an EBNA-1 counter-screen | ZTA-DNA binding, fluorescence polarization | inhibition, % at 11 µM | actives 0.15% (n = 320,000) | AID 2234; in the data active means inhibition above about 33%
Target sequence (P03206 whole entry, looked up): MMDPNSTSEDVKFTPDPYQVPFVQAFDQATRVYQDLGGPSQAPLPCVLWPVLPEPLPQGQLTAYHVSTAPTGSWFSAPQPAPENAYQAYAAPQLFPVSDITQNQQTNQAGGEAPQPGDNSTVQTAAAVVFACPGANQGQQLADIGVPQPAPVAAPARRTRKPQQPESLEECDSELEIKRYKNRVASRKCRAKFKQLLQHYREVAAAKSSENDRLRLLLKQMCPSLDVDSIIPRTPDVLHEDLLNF
EBNA-1 inh – blocks EBNA-1 binding to DNA; inhibition, % at 14.8 µM; actives 0.34% (n = 300,000); AID 1950; EBNA-1 DNA binding, fluorescence polarization; in the data active means inhibition above about 28%
caTPT1 confirm – TPT1 (C. albicans) inhibition, confirmation | shares compounds with TPT1 inhibitor | recombinant caTPT1, fluorescence polarization, RNase T1 coupled | inhibition, % at 5 µM | actives 74% (n = 2,400) | AID 2149;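 active means inhibition above the primary screen limit, the mean inhibition of all tested compounds plus 3 SD, cut at about 25% in these data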
RNase T1 inh – blocks Aspergillus oryzae RNase T1, a TPT1 counter-screen | shares compounds with TPT1 inhibitor | RNase T1 cleavage, fluorescence polarization, 1536-well | inhibition, % at 5 µM | actives 83% (n = 2,400) | AID 2153;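 active means inhibition above the solvent-only control well mean plus 3 SD, limit set per screening run, cut at about 23% in these data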;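 further: plate controls were DMSO wells with enzyme for no effect and wells without RNase T1 for full effect; inhibitors block cleavage so intact labeled substrate keeps polarization high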
Target sequence (P00651 whole entry, looked up): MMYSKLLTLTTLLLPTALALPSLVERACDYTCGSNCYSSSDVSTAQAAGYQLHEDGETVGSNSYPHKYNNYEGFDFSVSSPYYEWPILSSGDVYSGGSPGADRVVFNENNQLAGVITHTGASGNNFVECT
An asterisk follows results filed as active; ? = inconclusive; · = no result given.

SMILES	TPT1 inhibitor	NR3A LBD binder	Rpn11 block	dFosB activator	ZTA counter	EBNA-1 inh	caTPT1 confirm	RNase T1 inh
O=C1c2ccccc2NC(c2ccc(O)cc2)N1c1ccccc1 (stereo unspecified)	-2	1	7	-3	12	-7	·	·
C=CCN1C(=O)[C@@H]2Cc3c([nH]c4ccccc34)C(c3ccc(O)cc3)N2C1=S (stereo partly specified)	78*	21*	·	-8	-16	-9	62*	73*
C/C(=N\OCC(=O)Nc1ccc(F)c(F)c1F)c1cc2ccccc2o1	-3	-8	2	-5	-10	10	·	·
O=C(Nc1ccccc1N1CCOCC1)c1cc2c(s1)CCCCC2	-2	0	-4	-2	7	-4	·	·
O=C(N/N=C/c1ccc(Br)s1)c1cccs1	5	6	3	-22	15	-2	·	·
COc1ccc(C(=O)Nc2nnc(CC(=O)N/N=C/c3ccc(O)cc3O)s2)cc1	53*	·	7	36*	-7	-23	81*	83*
O=C1/C(=C/c2ccc(Br)cc2)Oc2cc(O)ccc21	63*	16*	38	3	5	7	77*	79*
CCCNC(=S)N1CCC(C(=O)c2ccc3c(c2)OCCO3)CC1	-5	10	-11	-7	-3	0	·	·
CCN1CCc2c(sc(NC(=S)NC(=O)c3ccc(Cl)cc3)c2C(N)=O)C1	27*	-1	·	-9	-3	1	30*	36*
COc1ccc(NC(=O)CSc2nc3[nH]ncc3c(=O)[nH]2)c(OC)c1	-2	-1	0	-2	-6	-7	·	·
CC(C)(C)N=C1NN=C(c2ccc(S(=O)(=O)N3CCCCC3)cc2)CS1	0	-1	4	-14	-21	-6	·	·
O=C(Nc1cccc(-n2cnnn2)c1)c1ccco1	1	1	5	-15	-6	-9	·	·
OCC[C@H]1C[C@@H](O)[C@H](O)[C@]2(CCCO2)O1	-2	-1	1	-7	-18	-19	·	·
CN1CCCN(S(=O)(=O)c2ccc(O)c(C(=O)O)c2)CC1	-1	1	3	0	-10	1	·	·
Cc1cc(OC(C)C(=O)N2CCN(c3ccccc3)CC2)c2c(C)c(C)c(=O)oc2c1 (stereo unspecified)	29*	-3	-5	-4	15	-2	1	3
COC1CCCCC1NS(=O)(=O)c1ccc(Cl)cc1 (stereo unspecified)	0	0	-1	0	8	1	·	·
COc1ccc(C2=NNC(c3cc(Cl)cc4c3OCOC4)C2)c(O)c1 (stereo unspecified)	37*	·	·	·	12	2	19	28*
C=CCSc1nnc(C)c(/C=C/Nc2ccc(Cl)cc2)n1	155*	-5	·	-8	-5	0	133*	129*
Cc1ccc(S(=O)(=O)N(c2nc(N(C)C)nc(N(C)C)n2)n2cnnc2)cc1	29*	-4	-6	-6	-15	-7	7	12
CCC(=O)NCc1csc(-c2cccs2)n1	-2	2	8	-1	-2	-6	·	·
CCN(CC)c1ccc(/C=C(\C#N)C(=O)NCc2ccccc2)cc1	89*	-100	-39	-1	-6	1	107*	114*
CN=c1scc(-c2ccccc2F)n1/N=C/c1ccc[nH]1	50*	-8	28	-2	-6	-7	27*	36*
COc1cc(C(=O)NCCC2=CCCCC2)ccc1OCc1c(C)noc1C	·	0	-1	-1	-14	·	·	·
O=S(=O)(Nc1nc2ccccc2nc1Nc1ccc2c(c1)OCCO2)c1cccs1	78*	13*	·	-13	9	10	90*	96*
COc1ccccc1OCCC(=O)OCC(=O)c1c(N)n(C)c(=O)n(C)c1=O	113*	0	-6	-5	-4	4	12	19
